Data: PubChem BioAssay (Tox21)
Results filed as inconclusive are left out. Unmarked numbers belong to inactive results. The call rests on the fitted dose curve; in most records, active means well fitted activation curve with a large enough effect in the repeat runs; inconclusive means weak or mixed curves; inactive means flat fitted curve, though single readings scatter.

assay: A CellTox Green Cytotoxicity Assay to monitor cytotoxicity in HEK293 cells - 16 hour (AID 1224888); conditions: CellTox Green fluorescence; series mostly up to 76.8 µM; activity change: at the top concentration; further: nearly all actives have a fitted effect of over 35% in size
From the text: National Center for Advancing Translational Sciences [NCATS]
NIH Chemical Genomics Center [NCGC]
U.S. Environmental Protection Agency [EPA]
National Institutes of Environmental Health Sciences [NIEHS]
National Toxicology Program [NTP]
Cell-based models are critical for drug discovery. Determining the natural cytotoxic effects resulting from test compounds is an essential research activity. A CellTox Green Cytotoxicity Assay to monitor cytotoxicity in real time of continues cell culture during 40 hours of the compound treatment was used to screen Tox21 10K library compounds in Hek293 cells. CellTox Green Cytotoxicity Assay is a nonlytic, homogeneous, biofluorescent method to measure cytotoxicity in cell culture after experimental manipulation. The assay system uses a proprietary asymmetric cyanine dye that is excluded from viable cells but preferentially stains the dead cell's DNA. […] Viable cells produce no appreciable increases in fluorescence. Therefore, the fluorescence signal produced by the binding interaction with dead cell DNA is proportional to cytotoxicity.
The mixture of Hek293 cell suspension and reagents were dispensed at 600cells/6 ul/well in 1536-well tissue culture treated black solid bottom plates using a Multidrop dispenser. After the assay plates were incubated at a 37 C/5% CO2 incubator for 5 hours, 23 nL of compounds dissolved in DMSO, positive and negative controls was transferred to the assay plate by a pintool work station. The plates were incubated at 37 C for 40 hours. The fluorescence intensity were measured at 0h, 8h, 16h, 24h, 32h and 40h time points using ViewLux plate reader during compound treatment.
On the % scale 0 is the no-effect control and ±100 the full control effect.

SMILES	activity change
CC(=O)CCC1=C(C)CCCC1(C)C	14.6%
CCc1occc(=O)c1O	1.17%
Cc1c(C(=O)c2c[nH]n(C)c2=O)ccc(S(C)(=O)=O)c1C1=NOCC1	-1.75% [at 35.3 µM, hits give high values]
O=C(CCCCC(=O)Nc1c(I)cc(I)c(C(=O)O)c1I)Nc1c(I)cc(I)c(C(=O)O)c1I	-8% [at 35.3 µM, hits give high values]
CN(C)C(C)(C)CO	-1.55%
CCOc1cccc(N)c1	-5.36%
Fc1ccccc1	-5.22%
COc1cc2c(cc1OC)C(=O)C(CC1CCN(Cc3ccccc3)CC1)C2 (stereo not given)	-9.51% [at 35.3 µM, hits give high values]
CC(=O)CC(=O)Nc1ccc(C)cc1C	-2.3%
CCC(C)OC(C)CC (stereo not given)	0.239%
Cc1c(Cl)cccc1Cl	-9.12%
CCCCCCCCCCCCCCCCCCOCCO	5.03% [at 15.8 µM, hits give high values]
C=CCCCCCCCC	-0.702%
O=NN(CCCl)C(=O)NC1CCCCC1	-5.55% [at 35.3 µM, hits give high values]
O=C=NCC1CCCC(CN=C=O)C1 (stereo not given)	-6.33%
Cc1c(NC(=O)c2cccnc2)c(=O)n(-c2ccccc2)n1C	4.39% [at 35.3 µM, hits give high values]
CCCCCCCCCCOC(C)=O	2.8%
CCCCOC(=O)C(C)O (stereo not given)	-19.5%
CC(=O)c1cc(C)oc1C	-8.88%
COC(=O)/C=C\C(=O)O	2.24%

SMILES	activity change
O=C(O)c1cc2ccccc2nc1C(=O)O	-6.63%
CCCCCCCCCOC(=O)c1ccccc1C(=O)OCCCCCCCCC	-9.48%
CCN(CC)CCN	-8.63% [at 35.3 µM, hits give high values]
c1ccc2c(CC3=NCCN3)cccc2c1	-2.01% [at 35.3 µM, hits give high values]
OC[C@H]1O[C@@H](O[C@@H]2[C@@H](CO)O[C@](O)(CO)[C@H]2O)[C@H](O)[C@@H](O)[C@H]1O	12.6% [at 35.3 µM, hits give high values]
CC(O)COC(C)(C)C (stereo not given)	12%
C=CC(=O)CCCCC	-6.06%
O=C(CCCl)NCCc1ccccc1	-10.8% [at 35.3 µM, hits give high values]
CCCC(=O)Nc1ccc(OCC(O)CNC(C)C)c(C(C)=O)c1 (stereo not given)	-6.51% [at 35.3 µM, hits give high values]
CC(C)CO	-4.49%
COP(=O)(O)OP(=O)(O)OC	-17.5%
COC(=O)c1cccc(Cl)c1	-1.46%
CC(C)COC(=O)c1ccccc1	8.87%
C[Si]1(C)O[Si](C)(C)O[Si](C)(C)O[Si](C)(C)O[Si](C)(C)O1	-16.3%
C=CCN1C[C@H](C(=O)N(CCCN(C)C)C(=O)NCC)C[C@@H]2c3cccc4[nH]cc(c34)C[C@H]21	0.279% [at 35.3 µM, hits give high values]
O=C(O)[C@H](O)c1ccccc1	-1.88% [at 35.3 µM, hits give high values]
CC(C)(CO)C(O)C(=O)NCCCO (stereo not given)	-6.32%
COC(=O)CCCCC(CCSS/C(CCO)=C(\C)N(C=O)Cc1cnc(C)nc1N)SC(C)=O (stereo not given)	0.896% [at 35.3 µM, hits give high values]
[O-][n+]1cccc(/C(Cl)=N/OC[C@@H](O)CN2CCCCC2)c1	9.35% [at 35.3 µM, hits give high values]
CC(=O)O[C@H]1C[C@@H]2CC[C@@]1(C)C2(C)C	0.857%
